This is an account of results in PubChem BioAssay AID624246 (National Center for Advancing Translational Sciences (NCATS), 2012).

In all, about 370,000 compounds went through this assay and about 100 (0.027%) were called active. This is one part of a sample in which actives are shown more often than they occur. Calls come from the whole dose curve; as a rule, active = well fitted inhibition curve with a large enough effect in the polarisation, with a control signal flat; inconclusive = small, poorly fitted or top-dose-only effect, or effect the other way, or a change in a side signal; inactive = no such curve, though single readings can be large or run the other way; the % refers to the polarisation.
Potency is the fitted concentration of half-maximal effect.

Sequence of Transcriptional regulator ERG (Homo sapiens) (P11308 whole entry, looked up, the tested form may be a part): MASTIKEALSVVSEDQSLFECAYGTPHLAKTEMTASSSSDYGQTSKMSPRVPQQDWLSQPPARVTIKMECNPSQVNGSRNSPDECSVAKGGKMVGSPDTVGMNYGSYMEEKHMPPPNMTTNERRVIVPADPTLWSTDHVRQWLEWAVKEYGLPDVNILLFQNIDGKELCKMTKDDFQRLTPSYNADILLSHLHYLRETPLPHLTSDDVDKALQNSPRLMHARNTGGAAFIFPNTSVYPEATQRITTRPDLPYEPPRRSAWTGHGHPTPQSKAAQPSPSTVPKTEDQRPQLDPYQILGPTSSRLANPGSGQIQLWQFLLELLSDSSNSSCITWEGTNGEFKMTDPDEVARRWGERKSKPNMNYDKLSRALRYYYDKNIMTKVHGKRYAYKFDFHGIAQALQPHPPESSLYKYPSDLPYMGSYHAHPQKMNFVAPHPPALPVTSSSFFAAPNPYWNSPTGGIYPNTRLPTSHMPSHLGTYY

The assay has as its target Transcriptional regulator ERG (Homo sapiens) (UniProt P11308). The assay is described as follows: qHTS for Small Molecule Inhibitors of the ERG Ets/DNA interaction. For FP activity, negative = inhibition: % of control where 0% means no effect. To be noted: fluorescence polarization, His-ERG Ets domain / labelled DNA; series mostly up to 76.9 µM; FP activity, negative = inhibition: at the top concentration. Summed up:
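His-tagged ERG Ets domain (1 uM in the protein solution; 300mM KCl, 50mM Tris-HCl, 1mM EDTA, 1mM DTT, pH 7.5) received compound, then a probe mix of 5 nM fluorescein-DNA and 100nM Texas-615-DNA. Fluorescence polarization was read for both dyes.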
A general note: qHTS replaces the single test concentration by a dilution series.
In the case of `Cc1ccccc1CNC(=O)C1CCCN(S(=O)(=O)N(C)c2ccc(F)cc2)C1` (stereo unspecified), the “FP activity, negative = inhibition” value was -3.29% (inactive). The same measure, in the same setting: the result for `CCc1ccc(C(=O)CC2(O)C(=O)N(CCc3ccccc3)c3ccc(Br)cc32)cc1` (stereo unspecified) reads -0.514% (inactive). Still for that read-out and setting: as for `CCN1C(=O)c2ccccc2S(=O)c2ccc(C(=O)NCc3ccc(F)cc3)cc21` (stereo unspecified), the figure is -4.21% (inactive). As for `O=C(Nc1ccccc1F)C(c1ccccc1)N1Cc2ccccc2C1=O` (stereo unspecified), the “FP activity, negative = inhibition” value was -0.37% (inactive). Same read-out and setting: the result for `Cc1ccc(C(=O)CC2(O)C(=O)N(CCc3ccccc3)c3ccc(Br)cc32)cc1` (stereo unspecified) reads -0.549% (inactive); that for `N#Cc1ccc(-c2cccs2)nc1SCc1ccc(Br)cc1`, 12.1% (inactive). The same measure, in the same setting: the result for `CCOc1ccc(C2C(=O)N(C3CCCCC3)CC(=O)N2CCC2=CCCCC2)cc1OC` (stereo unspecified) reads -1.03% (inactive). On the same count and under the same terms, as for `COc1ccc(OCC(=O)Nc2cccc(C(=O)OCc3cc(=O)n4nc(C)sc4n3)c2)cc1`, the figure is -16% (inactive).

For the molecule `CCOc1ccc(C(=O)/C=C/c2cn(CC(O)CN3CCCCCC3)c3ccccc23)cc1` (stereo unspecified), the “FP activity, negative = inhibition” value is -4.97% (inactive). Still for that read-out and setting: the result for `CCOC(=O)c1ccccc1NC(=O)c1nn(-c2ccc(OC)c(Cl)c2)c(=O)c2c1c1ccccc1n2C` reads -3.65% (inactive). Same read-out and setting: as for `COc1ccc(-c2cccc(NS(=O)(=O)c3cc(C)c(OC)c(C)c3C)c2)nn1`, the figure is -0.101% (inactive). Still for that read-out and setting: the result for `Cc1cc(C(=O)COC(=O)CNC(=O)c2ccc(F)cc2)c(C)n1Cc1ccco1` reads -5.22% (inactive); that for `CCOc1ccccc1C(=O)NCc1ccc2c(c1)CCN2C(=O)c1ccc(F)cc1`, -0.811% (inactive); that for `CCCCc1nn2c(=O)cc(COC(=O)c3ccc(NC(=O)c4ccccc4C)cc3)nc2s1`, -6.35% (inactive).

On to `O=C(Nc1ccc2nc(SCCOc3ccccc3Cl)sc2c1)c1ccco1`, for which the “FP activity, negative = inhibition” value is -0.316% (inactive).

As to `COc1ccc(NC(=O)CSC2=Nc3ccccc3C3=NC(CC(=O)NCc4ccccc4OC)C(=O)N23)cc1Cl` (stereo unspecified), the “FP activity, negative = inhibition” value was -0.573% (inactive). The same measure, in the same setting: the result for `CCc1ccc(CN(Cc2ccco2)C(=O)c2ccccc2Cl)cc1` reads 1.74% (inactive). With `CCc1ccccc1NC(=O)c1sc2nc3c(cc2c1N)CN(Cc1ccccc1)CC3`, the “FP activity, negative = inhibition” value is 2.85% (inactive). Still for that read-out and setting: as for `Cc1cc(C)c(-c2n[nH]c3c2C(c2ccccc2F)N(CCO)C3=O)c(O)c1` (stereo unspecified), the figure is -4.81% (inactive); as for `Cc1cccc(NC(=O)CSc2nnc(CNC(=O)c3cccc(C)c3)n2-c2ccccc2)c1`, 4.19% (inactive).

`COc1ccc(NC(=O)CCCc2nnc3n(CCC(C)C)c(=O)c4sccc4n23)c(OC)c1`: the “FP activity, negative = inhibition” value is 3.52% (inactive). Regarding `Cc1cc(C)cc(OCC(=O)Nc2ccc(N3CCOCC3)cc2N2CCOCC2)c1`, the Potency is 28.2 µM (active). Regarding `COc1cc(C(=O)Nc2ccc(OCc3cc(=O)n4ccc(C)cc4n3)cc2)cc(OC)c1OC`, the “FP activity, negative = inhibition” value was 3.21% (inactive). Same read-out and setting: the result for `COc1ccc(CNC(=O)CS(=O)Cc2nc(-c3cccc(C)c3)oc2C)cc1` (stereo unspecified) reads 7.27% (inactive). The same measure, in the same setting: as for `O=C(/C=C/c1ccccc1)Nc1cc(-c2nc3cc(Cl)ccc3o2)ccc1Cl`, the figure is 4.72% (inactive); as for `CCc1nnc2c3ccccc3nc(N3CCN(c4ccc(C)cc4C)CC3)n12`, -1.84% (inactive).
